Several values for one entry are separate records, joined by “and”; a condition that tells them apart may be missing. Equal values may be shown once. The whole screen tested about 16,000 compounds, of which about 5,800 (36%) were called active. About 23% were inconclusive and are not listed. The call rests on the fitted dose curve; in most records, active means well fitted curve in the direction sought with a large enough effect; inconclusive means small, poorly fitted or top-dose-only effect, or effect the other way; inactive means no such curve, though single readings can be large or run the other way. The list shows a part of the results. A structure can be active in one record and inactive in another.
molecular target: Cytochrome P450 2C19 (Homo sapiens) (UniProt P33261); test: Cytochrome panel assay with activity outcomes; conditions: recombinant CYP, pro-luciferin dealkylation, luminescence, p450-cyp2c19; series mostly up to 57.1 µM; activity, negative = inhibition: at the top concentration
On the % scale 0 is the no-effect control and ±100 the full control effect.

Chain of Cytochrome P450 2C19 (Homo sapiens) (P33261 whole entry, looked up): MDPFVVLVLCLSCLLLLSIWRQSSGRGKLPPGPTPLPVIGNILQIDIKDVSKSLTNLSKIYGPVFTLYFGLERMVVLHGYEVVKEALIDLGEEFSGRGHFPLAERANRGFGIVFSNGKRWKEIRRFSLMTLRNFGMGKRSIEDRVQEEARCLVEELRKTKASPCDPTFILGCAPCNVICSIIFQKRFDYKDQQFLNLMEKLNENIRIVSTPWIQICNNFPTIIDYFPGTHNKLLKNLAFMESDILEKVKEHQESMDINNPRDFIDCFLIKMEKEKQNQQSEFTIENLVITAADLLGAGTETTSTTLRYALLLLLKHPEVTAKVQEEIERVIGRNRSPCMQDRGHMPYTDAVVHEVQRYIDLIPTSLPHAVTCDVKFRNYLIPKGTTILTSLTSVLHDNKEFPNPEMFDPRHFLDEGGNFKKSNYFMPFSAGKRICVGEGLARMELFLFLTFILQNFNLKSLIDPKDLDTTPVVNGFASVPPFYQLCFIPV

activity, negative = inhibition, inactive:
O=C1C[C@@H](O)[C@@H](O)[C@H]2[C@@H]3C(=O)N(Cc4ccccc4)C(=O)[C@@H]3CC[C@H]12 -9.62% [at 11.4 µM] and 25.4% [at 11.4 µM]
C/C(CC/C(C)=N/O)=N/O 6.8% [at 11.4 µM]
CN(C)Cc1ccccc1-c1nccc(NC2CC2)n1 15.1%
C[C@@]12C(=O)OC(=O)[C@]1(C)[C@H]1CC[C@@H]2O1 20.3% [at 25.6 µM]
Cc1ccc(C)c(-n2c(CNC(=O)c3ccco3)nnc2SCC(=O)N2CCc3ccccc32)c1 17%
C[N+]1(NCC[N@@+]2(C)CCc3ccccc3C2)CCCCC1 13.4% [at 11.4 µM]
COc1cc([C@H](O)C(=O)O)ccc1O -11.8%
Oc1ccc(Cn2cc[nH]c2=S)cc1 5.78%
N[C@@H]1[C@@H]2[C@@H]3C[C@H]4N(CC[C@@]14C(=O)C(=O)O)CC3=CCO[C@@H]2CC(=O)O -13.5% [at 11.4 µM]
CO[C@H]1COC(=O)C/C=C\[C@@H](C)COC(=O)[C@@H](C)NC(=O)C/C=C\[C@@H]1C 16.7% [at 11.4 µM]
CN(C)CCCO[C@H]1[C@@H]2OC(C)(C)O[C@@H]2O[C@@H]1[C@H](O)CO -7.77% [at 25.6 µM]
O=C(Nc1ccccc1N1CCOCC1)c1ccc([N+](=O)[O-])cc1 -15.9%
CN(C)c1cc[n+](CC(=O)Nc2cc(C(F)(F)F)ccc2Cl)cc1 -23.1%
Cn1cccc1C(=O)N1CCC2(CC1)CCN(c1ncccn1)CC2 -26.1%
CCCCCCCCCCCCCC(=O)O[C@H](CC(=O)O)C[N+](C)(C)C -17.7%
COC(=O)c1ccc(Cl)c(NC(=O)c2ccc(-c3ccccc3)cc2)c1 -8.48%
Cc1noc(NS(=O)(=O)c2ccc(N/C=C/C(=O)c3ccc4c(c3)OCO4)cc2)c1C 1.16%
Cn1cccc1C(=O)N1CCC2(CCCN(Cc3ccc(C#N)cc3)C2)CC1 -32.2%
O=C(c1cnccn1)N1CCC2(CC1)CN(c1ccccn1)C2 -19.8%
COc1ccc2[nH]c(C(=O)c3ccccc3)cc2c1 -19.7%
COc1ccc(C(=O)N2CCC3(CC2)CN(C(=O)Nc2cccc(C#N)c2)C3)cc1 19.4%
O=S(=O)(c1ccccc1)N1CCC[C@@]2(CCN(c3cccc(-c4ccccc4)c3)C2)C1 -36%
CN(C)C(=O)c1ccc(-c2ccc3ncnc(N(C)C)c3c2)cc1 -35.4%
O=C1NC(O)=NC1(c1ccccc1)c1ccccc1 -20.5%
Cc1ccc(C)c(NC(=O)Cn2c([N+](=O)[O-])cnc2C)c1 -43.3%
Cc1ccc(-c2nnc(-c3ccc4ccccc4c3)o2)cc1 10.3% [at 11.4 µM]
CCN(CCCc1ccccc1)CCCc1ccccc1 -5.51% [at 25.6 µM]
O=C(NCCC[N+]1=CC=N[C@H]1c1ccccc1)N1CCCc2nc(-c3ccc(Br)cc3)ccc21 -32% [at 11.4 µM]
CC(C)NC(=O)COC(=O)c1cc(=O)[nH]c2ccccc12 2.4%
NCCCc1c(-c2ccccc2)nc(N)[nH]c1=O -12.9% [at 11.4 µM]
O=C(O)CCC(=O)c1ccc2ccc3cccc4ccc1c2c34 25.1% [at 11.4 µM]
CCOC(=O)c1c2c(n3ccccc13)C(=O)c1ccccc1C2=O 0.385% [at 11.4 µM]
Cc1ccc(NC(=O)/C(=C\c2ccc3c(c2)OCO3)NC(=O)c2ccco2)cc1 -26.4%
COc1ccc(-c2nc3cnc(Nc4ccccc4)nc3n(Cc3cccs3)c2=O)cc1 -32.2%
Cn1c(=S)c2[nH]c(SCCN3C(=O)c4ccccc4C3=O)nc2n(C)c1=O 17.2% [at 11.4 µM]
CCc1c(C)sc(NC(=O)OC)c1C(N)=O 2.97%
CCCCCCCCCCCCCCCCCCOC[C@@H](COP(=O)([O-])OCC[N+](C)(C)C)OC 25.4%
O=C1NC(=O)C(c2ccccc2[N+](=O)[O-])=C1Nc1ccc(O)c(Cl)c1 1.11%
CC(=O)OC[C@@H]1O[C@@H](O/N=C2/C[C@@H](O)[C@@H](O)[C@@H]3[C@@H]4C(=O)N([C@@H](C)c5ccccc5)C(=O)[C@H]4CC[C@@H]23)[C@H](OC(C)=O)[C@H](OC(C)=O)[C@@H]1OC(C)=O 23% [at 11.4 µM]
NNC(=O)c1ccc[n+](CCc2ccccc2)c1 -21.6% [at 11.4 µM]
Cc1ccc(-n2c(=O)c3sccc3n(CC(=O)NCc3ccco3)c2=O)cc1F 28.2%
Cc1nc2cnc(N3CCNCC3)nc2n(-c2ccccc2)c1=O -9.27%

AC50, inactive:
CC(=O)N[C@@H](C(=O)O)C(C)(C)SN=O
Cc1ccc(-n2cnc(=O)c3cccnc32)cc1

AC50, active:
COc1ccc(C(=O)NN)cc1COc1ccc(Br)cc1 0.251 µM
O=C(CNC(=O)c1ccco1)OC(C(=O)c1ccccc1)c1ccccc1 (stereo unspecified) 5.62 µM
CC(=O)Nc1ccc(Nc2ncnc3c2cnn3-c2ccccc2)cc1 2.82 µM
Clc1ccc2[nH]cc(-c3nnnn3-c3ccccc3)c2c1 1.12 µM
O=C(NC(=S)Nc1nc(-c2ccc(Br)cc2)cs1)c1cccnc1 10 µM
CCCCSC(=S)N(C)C1CCS(=O)(=O)C1 (stereo unspecified) 3.98 µM
c1ccc(-c2nnc(SCCC3OCCCO3)o2)cc1 5.01 µM
CCCCC1CCC(c2nc(-c3ccccn3)no2)CC1 (stereo unspecified) 22.4 µM
COC(=O)c1ccc(NC(=O)c2ccccc2NS(=O)(=O)c2ccccc2)cc1 3.98 µM
Cc1cccc[n+]1CC(=O)Nc1ccc([N+](=O)[O-])cc1Cl 3.16 µM
CCn1c2ccccc2c2cc(NS(=O)(=O)c3ccccc3C)ccc21 0.282 µM
CC(C)OC(=O)C(C#N)c1nc2ccccc2nc1N1CCN(Cc2ccccc2)CC1 (stereo unspecified) 0.00562 µM
O=C(O)CN1CCN(Cc2ccccc2)C1=O 6.31 µM
Cc1cccc(NC(=O)N(Cc2nc3ccccc3c(=O)[nH]2)C2CCCC2)c1 15.8 µM
O=C(CC(=O)N/N=C\c1c(Cl)cccc1Cl)NCc1ccccc1 2.51 µM
CC1(C)CC(=O)C(C(C#Cc2ccccc2)C2=C(O)CC(C)(C)CC2=O)=C(O)C1 4.47 µM
O=C(O)C(Sc1ccc(Cl)cc1)Sc1ccc(Cl)cc1 0.1 µM
CCC[C@@H]1C[C@@]1(CCC)C(NS(=O)(=O)c1cccc2cccnc12)c1ccc(Cl)cc1 (stereo partly specified) 3.16 µM
C=C(C)C1CC=C(C)/C(=N/NC(=O)c2ccc(NC(=O)c3cccc(C)c3)cc2)C1 (stereo unspecified) 1.41 µM
Cc1ccc(N(C(=O)c2csnn2)C(C(=O)NC(C)(C)C)c2cccs2)cc1 (stereo unspecified) 2.51 µM
COc1ccc(C(=O)NCS(=O)(=O)c2ccc(C)cc2)cc1 6.31 µM
COc1ccc(OC)c(S(=O)(=O)N2CCC(C(=O)Nc3ccc(C)c(C)c3)CC2)c1 14.1 µM
O=C(CNC1CCCCCC1)Nc1ccccc1N1CCCCC1 4.47 µM
N#C/C(=C/c1cccc(C(F)(F)F)c1)c1nc(CCN2C(=O)c3ccccc3C2=O)cs1 3.16 µM
COc1cccc(-c2cc(C(=O)Nc3cccc(O)c3)no2)c1 3.16 µM
Cc1ccc(Nc2nc(Cl)nc(N(C)C#N)n2)cc1 25.1 µM
COC(=O)c1sccc1NC(=O)CSc1cc(Cl)ccc1Cl 2.82 µM
Cc1[nH]nc(-c2ccc(O)cc2O)c1-c1ccc(Cl)cc1 0.282 µM
CCOc1ccc(/C=C/C2=Cc3c(sc(NC(=O)CSc4n[nH]c(N)n4)c3C#N)C(C)(C)C2)cc1 10 µM
COc1cccc(-n2ccnc2SCC(=O)Nc2nccs2)c1 8.91 µM
O=C(Nc1ccc2ccccc2c1)[C@H]1C[C@@H]1[C@H](NP(=O)(c1ccccc1)c1ccccc1)c1ccccc1 3.16 µM
CN(C)c1ccc(-c2cc(Nc3ccc(F)cc3)ncn2)cc1 2 µM
COc1ccc(-n2cnc3sc(-c4ccccc4)cc3c2=O)cc1 14.1 µM
C[C@@H](C(=O)NCc1cccc2ccccc12)[C@H]1C[C@]1(C)[C@H](NC(=O)OCc1ccccc1)c1ccccc1 2.51 µM
O=C(CS(=O)c1cccc(C(F)(F)F)c1)Nc1ccccc1Cl (stereo unspecified) 2.82 µM
COc1cc(-c2ccc(N=Nc3ccc4c(S(=O)(=O)O)cc(S(=O)(=O)O)c(N)c4c3O)c(OC)c2)ccc1N=Nc1ccc2c(S(=O)(=O)O)cc(S(=O)(=O)O)c(N)c2c1O 3.98 µM
O=C(N/N=C/c1cccc(OCc2ccccc2)c1)c1cccs1 5.01 µM
O=C(c1cnc(N2CCN(c3ncccn3)CC2)c2ccccc12)N1CCN(c2ccccn2)CC1 5.01 µM
COc1ccc(NC(=O)CN2CCN(CC(=O)Nc3ccccc3Cl)CC2)cc1 1.41 µM
Cc1ccc(/C=C2\SC(=S)N(CCCC(=O)Nc3ccccn3)C2=O)cc1 10 µM
Cc1cnc(NC(=O)CSc2ccc(Cl)cc2)s1 2 µM
COc1cccc(-c2nccc(NCc3ccccc3)n2)c1 7.94 µM
Cc1cc(O)c(/C=N/Nc2cccc(Cl)c2)c(=O)o1 3.16 µM
CC1=Nc2ccccc2/C1=C\c1nc(-c2ccc(C(F)(F)F)cc2)oc1O 14.1 µM
O=C1c2cccc3cccc(c23)C(=O)N1CC1CCN(CC(O)COc2ccc3ccccc3c2)CC1 (stereo unspecified) 7.08 µM
Cc1c(N2CCCC2)cc2c(c1NC(=O)c1ccccc1Cl)C(C)(C)CC2(C)C 0.794 µM

AC50, inactive and 5.01 µM (active):
Clc1cccc(Cl)c1NC1=NCCN1
